Screening results deposited in PubChem by several laboratories.
eIF4E-4G inh = inhibitors of eIF4E and eIF4G interaction in translation initiation; TR-FRET eIF4E-eIF4GI(517-606) binding, 2 h; inhibition, % at 21.7 µM; actives 0.37% (n = 220,000); AID 782;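 further: 0% = full FRET control wells and 100% = background wells lacking eIF4GI fragment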
p47phox inh = p47phox (human) inhibition | P14598 | inhibition, % at 24.7 µM | actives 0.53% (n = 220,000) | p47phox/p22phox peptide binding, fluorescence polarization, 2 h;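 further: 0% = p47phox with labelled peptide and 100% = labelled peptide alone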
Target sequence (P14598 whole entry, looked up): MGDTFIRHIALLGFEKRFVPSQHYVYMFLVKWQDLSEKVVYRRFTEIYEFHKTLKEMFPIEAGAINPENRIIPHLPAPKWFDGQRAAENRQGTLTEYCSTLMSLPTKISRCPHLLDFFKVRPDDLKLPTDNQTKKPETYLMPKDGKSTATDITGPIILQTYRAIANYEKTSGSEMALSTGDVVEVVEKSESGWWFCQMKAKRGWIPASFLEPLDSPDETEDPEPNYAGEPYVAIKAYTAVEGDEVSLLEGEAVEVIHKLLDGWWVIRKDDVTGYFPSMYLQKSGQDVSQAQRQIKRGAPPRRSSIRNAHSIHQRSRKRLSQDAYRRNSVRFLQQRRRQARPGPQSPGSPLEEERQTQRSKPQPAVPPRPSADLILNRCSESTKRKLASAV
Mcl-1 Bim block = disrupts Bim peptide binding to human Mcl-1. Bead-based flow cytometry, Bim peptide-Mcl-1 binding. inhibition, % at 10 µM. actives 0.1% (n = 190,000); in the data active means inhibition above about 40%;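 further: 0% = no compound tracer wells and 100% = peptide blocker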
Mcl1 Bid PPI = Mcl-1/Bid interaction inhibition. Q07820. TR-FRET Mcl-1/Bid-Dy647 peptide binding, 1536-well. inhibition, % at 21.7 µM. actives 0.97% (n = 220,000). AID 1021;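 active means compounds that cut the binding signal by more than half at the single screening dose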;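 further: His-tagged Mcl-1 with europium anti-His antibody binding Bid BH3 peptide; 0% = Mcl-1 plus peptide wells and 100% = peptide-only wells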
14-3-3 Bad inh = disrupts binding of bovine 14-3-3 zeta to phospho-Bad peptide; P63103; TR-FRET 14-3-3zeta/Dy647-pBad peptide displacement, 1 h; inhibition, % at 21.7 µM; actives 0.71% (n = 220,000);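 active means inhibition above about 70%, limit read from the data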;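 further: 0% = full 14-3-3 plus peptide FRET controls and 100% = background without 14-3-3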
Mcl1-Noxa inh = disrupts binding of human Mcl-1 to Noxa peptide; Q07820; TR-FRET Mcl-1/Noxa peptide binding, 2 h; inhibition, % at 21.7 µM; actives 1.5% (n = 220,000);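 active means compounds that cut the protein-peptide binding signal by more than 50% relative to plate controls in a single-dose test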;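 further: His-tagged Mcl-1 with rhodamine Noxa BH3 peptide and terbium anti-His antibody; 0% = Mcl-1 plus Noxa peptide wells and 100% = peptide-only wells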
An asterisk follows results filed as active; . = no result shown; [ ] = dose if it differs, or a comment. In the library only some 3.4% were active in any assay of this set; here they are far more common.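 How the source made its calls, unless noted: active means inhibition above about 30% (limit read from the data); inactive means the rest.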

SMILES	eIF4E-4G inh	p47phox inh	Mcl-1 Bim block	Mcl1 Bid PPI	14-3-3 Bad inh	Mcl1-Noxa inh
COc1ccccc1CNC(=O)CN(C)S(=O)(=O)c1cccc2cccnc12	96*	1	.	-6	5	5
O=S(=O)(Nc1ccc2cn[nH]c2c1)c1ccc(Cl)s1	0	-7	0	-26	85*	0
CNc1sc(C(=O)c2cccs2)c(N)c1-c1nc2ccccc2s1	1	-43	3	-26	11	56*
c1ccc(Nc2nc(NCC3CCCO3)c3ccccc3n2)cc1 (stereo not given)	-1	3	1	0	4	35
COc1ccccc1NC(=O)c1ccc(NC(=O)c2cc3c(s2)CCC3)cc1	41*	-15	-10	-21	79*[fluorescence artefact?]	-27
COc1cccc(-c2nc(NCCN3CCOCC3)c3ccccc3n2)c1O	3	-22	14	-78	-16	51*
O=C(c1cnc2sccn2c1=O)N1CCN(c2ccccc2Cl)CC1	98*	0	.	-14	-2	6
Cc1csc(NC(=O)C(Cc2ccccc2)n2cccc2)n1 (stereo not given)	0	-8	-1	-18	2	14
COCCn1c(-c2ccc(-c3ccc([N+](=O)[O-])cc3Br)o2)nc2c1c(=O)[nH]c(=O)n2CC(C)C	16	-38	6	-3	8	14
O=[N+]([O-])c1ccc(O)c2ncccc12	5	-2	-1	6	0	73*
COc1ccc2c(=O)c3c(=O)n(-c4ccccc4)c(-c4ccco4)nc3oc2c1	-1	-61	-1	-7	1	34
COc1cc(/C=C2\SC(=O)NC2=O)ccc1Oc1ccc([N+](=O)[O-])cn1	-1	-13	.	-10	-1	-4
COc1cc(-c2noc(-c3ccccc3C(=O)NCc3ccco3)n2)cc(OC)c1OC	-3	42*	0	-12	-10	-4
Nc1nc(N)c2cc(Sc3ccc4ccccc4c3)ccc2n1	5	-12	.	14	20	84*
CS(=O)(=O)N1CCC(C(=O)N2CCN(c3cccc(Cl)c3)CC2)CC1	1	-4	3	-10	0	5
Cc1cc(C)c2c(NC(=S)NC(=O)c3ccccc3)n[nH]c2n1	0	-19	-1	-20	-8	11
Cc1oc(-c2ccc(Cl)cc2)nc1CN1CCC(C(=O)N2CCN(Cc3ccccc3)CC2)CC1	-3	1	1	-17	3	3
Cc1ccc(F)c([C@H]2C3C=CCC(c4ccccc4)C3C(=O)N2Cc2ccccc2)c1 (stereo not given in full)	-1	-7	.	-38	-2	17
OCC1(Cc2cccc(F)c2)CCN(Cc2ccc3cccc(F)c3n2)CC1	0	-10	-3	-17	21	8
COc1cccc(-n2c(SCc3ccccn3)nc3c(c2=O)SCC3)c1	-3	-4	-2	82*	-13	14
COc1ccc(C2(C(=O)Nc3ccc(C(=O)O)cc3)CCOCC2)cc1	4	-13	0	59*	-13	-5
Cc1cc(C(C)(C)C)ccc1OCCCCN1CCCC1	17	-9	-5	-4	-4	1
Cc1ccc(S(=O)(=O)N2CCCCC2)cc1NC(=O)CNCc1ccco1	-5	6	.	42	32	22
COCCNC(=S)NCCc1ccc(Cl)cc1Cl	0	-20	0	-56	-5	-1
Cc1ccc2sc(NNC(=O)c3cc(=O)c4ccccc4o3)nc2c1C	6	-14	1	-25	-21	66*
SMILES	eIF4E-4G inh	p47phox inh	Mcl-1 Bim block	Mcl1 Bid PPI	14-3-3 Bad inh	Mcl1-Noxa inh
CCOC(=O)c1c(OCC)[nH]c2c1cc(O)c1ccccc12	5	-13	8	-23	3	75*
O=C(Cn1ncn2c(cc3ccccc32)c1=O)NCc1ccco1	13	-8	-5	-13	1	69*
CCCN=C(C)C1=C(O)c2ccccc2C1=O	0	-10	-7	0	-6	4
Cn1nc(C(F)(F)F)c(-c2cccc(C(F)(F)F)c2)c1NC(=O)Nc1ccc(F)cc1	-1	-9	.	5	-7	18
CCCc1nc(-c2cc3ccccc3[nH]c2=O)no1	-1	-1	.	-32	96*	6
CCc1ccc(C(CC(=O)c2ccc(Cl)cc2)C(=O)O)cc1 (stereo not given)	-3	3	-2	96*	18	7
CCCCCCCCCCCCCCCC[n+]1cccc(C(=O)N(CC)CC)c1	77*[fluorescence artefact?]	108*	-4	24	98*[fluorescence artefact?]	3
Oc1cc2c(cc1C(c1ccc(Br)cc1)N1CCCC1)OCO2 (stereo not given)	44*	3	4	90*	30	82*
COc1ccc(C(=O)Nc2oc(-c3ccccc3)c(-c3ccccc3)c2C#N)cc1	6	-22	-4	-20	-7	2
CCN(CC)S(=O)(=O)c1ccc2c(c1)nc(CCC(=O)Nc1ccc(N3CCOCC3)cc1)n2C	1	-16	-2	-55	1	20
CCCCN(CC)C(=O)c1cc2cc3ccc(OC)cc3nc2o1	4	-11	-2	-16	1	3
CSc1cccc(NC(=O)c2c(Cl)cnn2C)c1	3	-38	-3	-6	26	-3
COc1ccc(OCC(=O)Nc2cc(-c3nn(C)c(=O)c4ccccc34)ccc2N2CCOCC2)cc1	-14	7	.	36	3	-93
O=C(O)CCN1C(=O)c2ccc(NC(=O)c3ccco3)cc2C1=O	-1	5	0	4	11	16
CCC(C)(C)c1ccc(OCCCC[n+]2cccc(C)c2C)c(C(C)(C)CC)c1	11	49*	.	-5	9	8
Cc1cc(=O)[nH]c(N/N=C/C2=C(N3CCOCC3)C(=C\c3ccc(Cl)cc3)/CC2)n1	4	-5	-3	32	17	56*
Cc1ccc2oc(=O)c3cnn(CC(=O)NC4CCCCC4C)c3c2c1 (stereo not given)	3	24	0	65*	-8	-6
CN(c1ccc(C(=O)Nc2ccc(CC#N)cc2)cc1)S(C)(=O)=O	2	2	-3	-5	-9	19
COc1ccc2[nH]c3c(N4CCc5ccccc5C4)ncnc3c2c1	-4	-47	.	-1	4	62*
CCN(CC)c1ccc(NC(=O)c2cc(Cl)ccc2OC)cc1	28	-20	1	8	10	66*
